Key:
[1] = molecular target: T1, Aspartate--tRNA(Asp/Asn) ligase (Mycobacterium tuberculosis (strain ATCC 25618 / H37Rv)) (UniProt P9WFW3); experiment: Assay for Asp RNA synthetase-1 from Mycobacterium tuberculosis; format: functional; design: scale not given: direction of the effect not stated beside the values; details: 30 µM; note: in the data most compounds retested in dose-response had high values
T1 sequence (whole entry): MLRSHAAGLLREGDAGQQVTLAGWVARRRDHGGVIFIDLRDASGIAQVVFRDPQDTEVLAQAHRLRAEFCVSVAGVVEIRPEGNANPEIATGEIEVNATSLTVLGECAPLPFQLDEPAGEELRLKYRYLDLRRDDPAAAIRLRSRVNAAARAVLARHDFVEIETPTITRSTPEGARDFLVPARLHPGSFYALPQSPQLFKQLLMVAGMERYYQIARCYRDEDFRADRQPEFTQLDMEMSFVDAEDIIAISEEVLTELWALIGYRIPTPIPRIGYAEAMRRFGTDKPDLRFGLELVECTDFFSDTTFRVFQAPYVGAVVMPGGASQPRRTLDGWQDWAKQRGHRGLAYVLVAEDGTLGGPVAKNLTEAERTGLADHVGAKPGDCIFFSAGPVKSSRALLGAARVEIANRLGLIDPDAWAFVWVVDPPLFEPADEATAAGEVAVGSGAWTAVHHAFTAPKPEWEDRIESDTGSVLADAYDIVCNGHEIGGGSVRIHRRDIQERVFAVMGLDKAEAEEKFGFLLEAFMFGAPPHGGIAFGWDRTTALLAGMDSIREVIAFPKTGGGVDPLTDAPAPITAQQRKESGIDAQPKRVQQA

[2] = molecular target: Shiga toxin 2 (Escherichia coli O157:H7) (UniProt P09385+P09386); experiment: E. coli 0.157:H7 Shiga Toxin SOP - stx2 screening assay; format: functional; design: scale not given: direction of the effect not stated beside the values; details: 30 µM

SMILES	Percent Effect [1]	Percent Effect [2]
Cc1nn(C)c(C)c1C1CCCN1C(=O)c1ccc(NC2CC2)nc1 (configuration not stated)	2.27%	-36.7%
O=C1N(c2ccc(Br)cc2)Cc2nc(=O)[nH]n21	-4.79%	-34.3%
COCCC(=O)N1C[C@H]2CN(Cc3cccc(C)n3)C(=O)[C@H]2C1	0.774%	-18.7%
Cn1ncc2c(=O)[nH]c(CN3CCCC3CC3CCCCC3)nc21 (configuration not stated)	-3.06%	22.5%
CN(CC1CC1)C(=O)CN(Cc1cccc(O)c1)C1CCC(O)CC1 (configuration not stated)	-0.296%	6.41%
O=C(NCCC1=CCCCC1)NCc1nnc2n1CCC2	2.5%	24.3%
CCc1ccccc1-n1cc(O)c(C(=O)N2CCCCC2)n1	1.02%	31%
COc1ccc(C(=O)N2CCCC2c2ccco2)cc1OC (configuration not stated)	-3.37%	-11.3%
O=C(NCCOc1ncc(Cl)cc1Cl)c1ccncc1F	-3.03%	1.2%
CN(C)C(=O)c1ccc2c(c1)N(C)C(CC(=O)NCCC(C)(C)C)CO2 (configuration not stated)	0.279%	5.86%
CC[C@@]1(O)CCN(C(=O)c2ccsc2)C[C@H]1O	-4.99%	-16.9%
CNCC(=O)N1CCCC(c2nccnc2Oc2cccc(F)c2)C1 (configuration not stated)	1.72%	4.34%
CN(CCc1ccccc1)c1cnn(CC(=O)N2CCSCC2)c(=O)c1	8.28%	-15.1%
CC(C)n1cnc2c1C(C(=O)NCCC#N)N(Cc1ccccc1)CC2 (configuration not stated)	-1.11%	-31.8%
CCCn1c(C)c(CC(=O)NC)c2c1CC(C)(C)CC2=O	-1.07%	-13.3%
COCCN(C)C(=O)Cn1cccc(OC)c1=O	49.9%	-42.8%
Cc1nonc1C(=O)N1CCCC(c2ncncc2-c2ccncc2)C1 (configuration not stated)	2.57%	10.2%
Cc1cc(S(=O)(=O)Nc2cccc(-n3cccc3)c2)sc1C(=O)O	7.63%	11%
O=C(NCCCOCC1CCCO1)c1cccnc1N1CCCC1 (configuration not stated)	-1.51%	-14.1%
Cc1noc([C@@H]2C[C@H]3OCC[C@H]3N(S(=O)(=O)c3cccnc3)C2)n1	-1.34%	-21.9%
O=C(c1cnccn1)N1CCN2C[C@H](OCc3ccccn3)C[C@H]2C1	4.4%	-7.9%
Cc1nn(C)cc1CCC(=O)N1CCCC(n2cncn2)C1 (configuration not stated)	-2.1%	12.3%
CC(C)NS(=O)(=O)c1cc(C(=O)O)cc(-c2ccc(CN(C)C)cc2)c1	-3.46%	-20.1%

SMILES	Percent Effect [1]	Percent Effect [2]
CCOc1ccc(C#N)cc1NCC(=O)Nc1cc(F)ccc1F	-5.91%	5.62%
CNC(=O)COc1ccc(CNCc2ccc(F)cc2F)cc1	3.4%	-35.4%
CCN(CC1CCCO1)C(=O)Nc1ccc(F)cc1OC (configuration not stated)	-2.28%	-7.53%
COc1cccc2c1ccn2CC(=O)N[C@@H](CCSC)C(=O)O	6.16%	-11.2%
CCN(Cc1cccc(Cl)c1)Cn1nc(C)c2c(C)onc2c1=O	-2.62%	21.7%
CCn1nccc1CNC(=O)NC1CCCCC1	11.6%	-68.7%
CCN1CCC(NC(=O)CN2CCc3c(nc(C4CC4)n3C)C2)CC1	-3.88%	7.04%
O=C(Nc1cccnc1)[C@H]1CO[C@H]2CCN(c3ncc(F)cn3)C[C@H]2C1	0.524%	-22.2%
COc1ccnc(N2CCN(C(=O)c3cnn(C)c3C3CC3)CC2)n1	-3.2%	11.7%
COc1cc(CNC(=O)NCc2c(C)cc(C)[nH]c2=O)ccc1C	-3.59%	-4.18%
CNC(=O)CCNC(=O)c1cccc(Cn2nc(C)cc2C)c1	-3.31%	-15.4%
CSCc1cccc(S(=O)(=O)N2CCSCC2)c1	0.639%	0.0259%
CC1CCCN(CCNC(=O)c2cncnc2C(C)C)C1 (configuration not stated)	0.418%	-17.1%
CCn1ccnc1CN1CCC(CCC(=O)Nc2ccccc2Cl)CC1	-0.673%	-30.9%
CC(C)c1cc(NC(=O)CN2CCC(N3CCNC3=O)CC2)on1	0.0463%	-28.7%
COc1ccc(CN(C)C(=O)CCC(=O)c2cccs2)c(OC)c1OC	1%	0.732%
Cc1cc(-c2cnc(N3CCNC(=O)C3)nc2-c2ccc(C)o2)on1	-1.93%	-18.2%
COc1cc(C2CC(=O)Oc3cc(C)[nH]c(=O)c32)ccc1OC(F)F (configuration not stated)	-4.59%	-43.6%
Cc1cc(C)n(CC2CCCCN2C(=O)c2ccc3nncn3c2)n1 (configuration not stated)	-3.1%	14.5%
CN(Cc1ccco1)Cc1ccccc1CNC(=O)c1ccncc1	-0.97%	12.1%
CNS(=O)(=O)c1ccc(C(=O)NC2CCOc3ccccc32)o1 (configuration not stated)	-4.13%	5.97%
CCc1nc2n(n1)CC(NCc1ccnc(-c3ccccc3)n1)CC2 (configuration not stated)	-7.45%	5.5%
CSc1nccn1-c1cccc(C(=O)NCC2CC2)c1	4.07%	32%

From ChEMBL document CHEMBL3988442, “University of Dundee, Small-Polar-MMV Screening Library” (2021)
